From PubChem BioAssay (NCI)
Compounds without any hit were thinned out: in the full panel of roughly 83,000, 20% have a hit.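 Each cell line was grown in a 96-well plate and treated with one concentration of compound for 48 hours. Values below 10 were considered active.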 Calls of active or inactive are those of the source.

Assays:
Experiment in all cases: NCI-60 one-dose screen, 48 h (100 = growth as untreated, 0 = no growth, -100 = all killed)
Details in all cases: 10 µM unless noted
SK-MEL-2 melanoma = system: SK-MEL-2 melanoma
EKVX NSCLC = system: EKVX NSCLC
SN12C renal = system: SN12C renal
UO-31 renal = system: UO-31 renal
TK-10 renal = system: TK-10 renal
ACHN renal = system: ACHN renal
CAKI-1 renal = system: CAKI-1 renal
A498 renal = system: A498 renal
CCRF-CEM leukemia = system: CCRF-CEM leukemia
MOLT-4 leukemia = system: MOLT-4 leukemia

Measured: growth

COc1cc(/C=C/c2nc(Nc3ccc(S(=O)(=O)Nc4cc(C)on4)cc3)c3ccccc3n2)ccc1O
inactive: SK-MEL-2 melanoma 72% | EKVX NSCLC 73.3% | SN12C renal 60.7% | UO-31 renal 58% | TK-10 renal 93% | ACHN renal 83.6% | CAKI-1 renal 45% | A498 renal 95.2% | CCRF-CEM leukemia 55.9% | MOLT-4 leukemia 42.1%

COc1ccc(N=c2nc3sc4cc(Cl)ccc4n3c(N)c2C#N)cc1
inactive: SK-MEL-2 melanoma 58.6% | EKVX NSCLC 70.8% | SN12C renal 98.4% | UO-31 renal 64.1% | TK-10 renal 118% | ACHN renal 98.2% | CAKI-1 renal 69.2% | A498 renal 100% | CCRF-CEM leukemia 89.2% | MOLT-4 leukemia 37.7%

CC1(C)C(=O)/C(=C\c2cccnc2)C[C@]2(C)[C@H]3CC=C4[C@@H]5C[C@@](C)(C(=O)O)CC[C@]5(C)CC[C@@]4(C)[C@]3(C)CC[C@@H]12
inactive: SK-MEL-2 melanoma 96.8% | EKVX NSCLC 95.8% | SN12C renal 94.2% | UO-31 renal 84.2% | TK-10 renal 101% | ACHN renal 95.8% | CAKI-1 renal 86.9% | A498 renal 100% | CCRF-CEM leukemia 81.8% | MOLT-4 leukemia 87.2%

CCCCCCCC/C=C\CCCCCCCC(=O)Oc1cccc2cccnc12
inactive: SK-MEL-2 melanoma 140% | EKVX NSCLC 95.1% | SN12C renal 88.9% | UO-31 renal 88.3% | TK-10 renal 120% | ACHN renal 103% | A498 renal 121% | CCRF-CEM leukemia 96.3% | MOLT-4 leukemia 80.3%
active: CAKI-1 renal -0.06%

Cc1ccc(C)c2c1C(=O)OC2=O
active: MOLT-4 leukemia 3.4%
inactive: SK-MEL-2 melanoma 84.6% | EKVX NSCLC 105% | SN12C renal 97.9% | UO-31 renal 79.1% | TK-10 renal 102% | ACHN renal 98.8% | CAKI-1 renal 99.4% | A498 renal 101% | CCRF-CEM leukemia 102%

O=C(Oc1ccc([N+](=O)[O-])cc1)c1ccc(CBr)cc1
inactive: SK-MEL-2 melanoma 101% | EKVX NSCLC 103% | SN12C renal 89.9% | UO-31 renal 83.3% | TK-10 renal 99.3% | ACHN renal 95.2% | CAKI-1 renal 86.2% | A498 renal 86.5% | CCRF-CEM leukemia 68.7% | MOLT-4 leukemia 82.7%

Cc1c2c(cn1Cc1ccccc1)CCc1cn(C)nc1-2
inactive: SK-MEL-2 melanoma 114% | EKVX NSCLC 73.2% | SN12C renal 87% | UO-31 renal 68.6% | TK-10 renal 107% | ACHN renal 80.3% | CAKI-1 renal 58.8% | A498 renal 97.5% | CCRF-CEM leukemia 74.4% | MOLT-4 leukemia 69.7%

COc1ccc(-c2nc3ncccn3c2/C=C/C(=O)c2cc(OC)c(OC)c(OC)c2)cc1
inactive: SN12C renal 15.7% | UO-31 renal 17% | TK-10 renal 15.5% | ACHN renal 20.4%
active: SK-MEL-2 melanoma 0.675% | EKVX NSCLC 1.1% | CAKI-1 renal -3.66% | A498 renal -20.5% | CCRF-CEM leukemia 1.32% | MOLT-4 leukemia 4.3%

COc1ccc(-n2nnc(C(=O)NCCc3c[nH]c4ccc(F)cc34)c2C)cc1
inactive: SK-MEL-2 melanoma 91.6% | EKVX NSCLC 102% | SN12C renal 103% | UO-31 renal 83.5% | TK-10 renal 96.2% | ACHN renal 102% | CAKI-1 renal 91.7% | A498 renal 100% | CCRF-CEM leukemia 87.9% | MOLT-4 leukemia 87.9%

CS(=O)(=O)c1ccc(-c2[nH]c3ccc(F)cc3c2/C=N/NC(N)=S)cc1
active: CCRF-CEM leukemia 2.97%
inactive: SK-MEL-2 melanoma 27.4% | EKVX NSCLC 31.8% | SN12C renal 21% | UO-31 renal 40.2% | TK-10 renal 37.8% | ACHN renal 25.2% | CAKI-1 renal 39.4% | A498 renal 17% | MOLT-4 leukemia 11.7%

CN(C)CCN1C(=O)c2cccc3c(-c4ccc(-c5nc6c7ccccc7c7ccccc7c6[nH]5)cc4)ccc(c23)C1=O
inactive: SK-MEL-2 melanoma 105% | EKVX NSCLC 93.9% | SN12C renal 97.4% | UO-31 renal 96.8% | TK-10 renal 105% | ACHN renal 112% | CAKI-1 renal 88% | A498 renal 100% | CCRF-CEM leukemia 55.4% | MOLT-4 leukemia 84%

CC(=O)Nc1ccc2c(c1)Cc1c(F)cccc1-2
inactive: SK-MEL-2 melanoma 128% | EKVX NSCLC 101% | SN12C renal 101% | UO-31 renal 49.2% | TK-10 renal 103% | ACHN renal 93% | CAKI-1 renal 87.2% | A498 renal 77.6% | CCRF-CEM leukemia 85.6% | MOLT-4 leukemia 111%

O=S(=O)(NCCNc1cc(-c2c(-c3cccc(O)c3)nc3sccn23)ccn1)c1ccc(Cl)cc1
inactive: SK-MEL-2 melanoma 79% | EKVX NSCLC 62.1% | SN12C renal 52.8% | TK-10 renal 84.2% | ACHN renal 61.2% | CAKI-1 renal 36.1% | A498 renal 57.1% | CCRF-CEM leukemia 40.1% | MOLT-4 leukemia 33.9%
active: UO-31 renal 3.45%

C=CC(=O)Nc1cccc(C)c1Nc1cc(-c2cccnc2Cc2c(C)c(OC)cc(OC)c2C)ncn1
inactive: EKVX NSCLC 82.1% | SN12C renal 30.1% | UO-31 renal 51% | ACHN renal 29.7% | CAKI-1 renal 36.4%
active: SK-MEL-2 melanoma -29% | TK-10 renal -8.59% | A498 renal -4.92% | CCRF-CEM leukemia -0.444% | MOLT-4 leukemia -7.26%

O=C1/C(=C/c2ccc([N+](=O)[O-])cc2)COc2ccc(O)c(O)c21
inactive: SK-MEL-2 melanoma 85.5% | EKVX NSCLC 41.3% | A498 renal 86.3%
active: SN12C renal -47.3% | UO-31 renal -98.6% | TK-10 renal -8.97% | ACHN renal -77.5% | CAKI-1 renal -53.1% | CCRF-CEM leukemia -2.51% | MOLT-4 leukemia -1.02%

COc1cc(-c2ncn(/C=C\c3nnco3)n2)cc(C(F)(F)F)c1
inactive: EKVX NSCLC 61.5% | SN12C renal 33.6% | UO-31 renal 18.3% | TK-10 renal 34% | ACHN renal 27.7% | CAKI-1 renal 26.1% | CCRF-CEM leukemia 13.6%
active: SK-MEL-2 melanoma -6.5% | A498 renal -33.9% | MOLT-4 leukemia 1.86%

COc1ccc(-c2cn(-c3cccc(C(=O)/C=C/c4cc(OC)c(OC)c(OC)c4)c3)c(=O)[nH]2)cc1
active: SK-MEL-2 melanoma -21.5% | EKVX NSCLC 6.73% | SN12C renal 9.79% | UO-31 renal -33.9% | ACHN renal -49.9% | CAKI-1 renal -12.1% | CCRF-CEM leukemia 6.11% | MOLT-4 leukemia 3.77%
inactive: TK-10 renal 60.8% | A498 renal 62.8%

CC(C)(O)c1cccc(F)c1
active: CCRF-CEM leukemia -41.6%
inactive: SK-MEL-2 melanoma 124% | EKVX NSCLC 92% | SN12C renal 94.7% | UO-31 renal 88.7% | TK-10 renal 109% | ACHN renal 99.1% | CAKI-1 renal 101% | A498 renal 97% | MOLT-4 leukemia 107%

O=C1N/C(=N/O)S/C1=C/c1cn(-c2ccccc2)nc1-c1ccccc1
inactive: SK-MEL-2 melanoma 100% | EKVX NSCLC 87.7% | SN12C renal 96.1% | UO-31 renal 57.5% | TK-10 renal 108% | ACHN renal 100% | CAKI-1 renal 77.2% | A498 renal 85.6% | CCRF-CEM leukemia 91.6% | MOLT-4 leukemia 91.9%

CCOc1cc(N)ccc1C(=O)NCCCN(CC)CC
active: CCRF-CEM leukemia -13.6%
inactive: SK-MEL-2 melanoma 102% | EKVX NSCLC 106% | SN12C renal 98.5% | UO-31 renal 75.8% | TK-10 renal 108% | ACHN renal 94.6% | CAKI-1 renal 95.2% | A498 renal 66.5% | MOLT-4 leukemia 26.3%

CC(C)(C)CC(C)(C)Nc1c(-c2ccc(-c3ccccc3)cc2)nc2cnccn12
inactive: SK-MEL-2 melanoma 72.2% | EKVX NSCLC 92.7% | SN12C renal 98.7% | UO-31 renal 68.8% | TK-10 renal 86.6% | ACHN renal 100% | CAKI-1 renal 76.1% | A498 renal 75.9% | CCRF-CEM leukemia 72.9% | MOLT-4 leukemia 62.5%

CCC(O)(C(c1ccccc1)c1ccccn1)C(c1ccccc1)c1ccccn1 (stereo not given)
inactive: SK-MEL-2 melanoma 97.5% | EKVX NSCLC 97.7% | SN12C renal 110% | UO-31 renal 84.3% | TK-10 renal 107% | ACHN renal 95.2% | CAKI-1 renal 90.3% | A498 renal 96.7% | CCRF-CEM leukemia 114% | MOLT-4 leukemia 87%

C[C@@H]1CC[C@@H]2[C@@H]1[C@H](OC(=O)/C=C/c1ccccc1)[C@]1(CCCOCCOCCOCCOC(=O)CCCC[C@@H]3SC[C@@H]4NC(=O)N[C@@H]43)C[C@@H](OC(=O)CO)[C@@]2(C)O1
inactive: SK-MEL-2 melanoma 108% | EKVX NSCLC 101% | SN12C renal 106% | UO-31 renal 83.1% | TK-10 renal 99% | ACHN renal 102% | CAKI-1 renal 91.5% | A498 renal 97.1% | CCRF-CEM leukemia 98.2% | MOLT-4 leukemia 97.9%

O=C1C=CC(=Nc2cc(Br)c(O)c(Br)c2)C=C1
active: CCRF-CEM leukemia 7.46% | MOLT-4 leukemia -28.9%
inactive: SK-MEL-2 melanoma 65.2% | EKVX NSCLC 90.7% | SN12C renal 78.7% | UO-31 renal 56.3% | TK-10 renal 93.8% | ACHN renal 68.4% | CAKI-1 renal 82.8% | A498 renal 97.2%

Cc1ccc(NSc2ccccc2[N+](=O)[O-])cc1
inactive: SK-MEL-2 melanoma 23.5% | EKVX NSCLC 50.1% | SN12C renal 40.3% | UO-31 renal 33.1% | TK-10 renal 51.7% | ACHN renal 50.4% | CAKI-1 renal 34.2% | CCRF-CEM leukemia 12.4% | MOLT-4 leukemia 29.5%
active: A498 renal 6.22%

C=C1C(=O)O[C@H]2[C@H]1CC/C(COC(=O)/C=C\C(=O)NCc1ccc(Cn3c(=O)sn(-c4ccc(OC)cc4)c3=O)cc1)=C\CC[C@@]1(C)O[C@@H]21
active: SK-MEL-2 melanoma -54.2% | EKVX NSCLC -82.9% | SN12C renal -96.4% | UO-31 renal -100% | TK-10 renal -75.4% | ACHN renal -98.8% | CAKI-1 renal -66.1% | A498 renal 7.18% | CCRF-CEM leukemia -11.4% | MOLT-4 leukemia -26.4%

Cn1cc(-c2ccc3ncc(-c4ccc(CC(=O)Nc5cc(C(C)(C)C)nn5C)cc4)cc3c2)cn1
inactive: EKVX NSCLC 27.1% [30 µM] | SN12C renal 16.6% [30 µM] | TK-10 renal 40.6% [30 µM] | A498 renal 11.4% [30 µM]
active: SK-MEL-2 melanoma -9.17% [30 µM] | UO-31 renal 7.45% [30 µM] | ACHN renal 8.71% [30 µM] | CAKI-1 renal 5.68% [30 µM] | CCRF-CEM leukemia -15.4% [30 µM] | MOLT-4 leukemia -22.1% [30 µM]
